Molecules are shown by their SMILES. “And” between values parts separate entries of the source, which are not always exact repeats. Equal values may be shown once. Results filed as inconclusive are left out. Where a call stands in place of a potency, no number is given. A number with no mark means an inactive call. The source made the active and inactive calls. Calls come from the whole dose curve.

The source of these data is PubChem BioAssay (Tox21).
Potency is the fitted concentration of half-maximal effect.

A short description of the test: qHTS assay to identify small molecule agonists of the endoplasmic reticulum stress response signaling pathway - cell viability counter screen (AID 1159517). Note: nearly all actives have a fitted effect of over 50% in size. Conditions: ESRE-bla HeLa viability, CellTiter-Glo luminescence, 5 h; series mostly up to 61 µM; activity change, negative = cytotoxicity: at the top concentration. From the text: U.S. Tox21 Program National Center for Advancing Translational Sciences [NCATS] NIH Chemical Genomics Center [NCGC] U.S. Environmental Protection Agency [EPA] National Institutes of Environmental Health Sciences [NIEHS] National Toxicology Program [NTP] U.S. Food and Drug Administration [FDA] Tox21 Assay Overview: Endoplasmic Reticulum (ER) plays an important role in cellular signaling, protein folding/maturation, stress response, lipid biosynthesis, calcium storage and release etc. Under stress conditions, proteins in ER misfold or unfold, and leading to the expression of ER stress responsive genes. ER stress has been associated with a variety of pathophysiological conditions such as cancer, inflammation, neurodegenerative diseases, diabetes, ischemic heart disease etc. To identify the compounds that induce ER stress response, an ER stress reporter cell line, CellSensor ESRE-bla HeLa (Life Technologies, Carlsbad, CA) containing a beta-lactamase reporter gene under control of the Endoplasmic reticulum Stress Response Element (ESRE) was used to screen Tox21 10K compound library. The cytotoxicity of the Tox21 compound library against the ESRE-bla HeLa cell line was tested in parallel by measuring cell viability using the CellTiter-Glo assay in the same wells.
Tox21 Assay Protocol Summary: ESRE-bla HeLa cells were dispensed at 1,500 cells/6 uL of assay medium per well into black wall/clear-bottom 1536-well plates using a Multidrop Combi (ThermoFisher Scientific, Waltham, MA) dispenser. After the assay plates were incubated at 37 C and 5% CO2 for an overnight, 23 nL of compounds dissolved in DMSO, positive controls or DMSO only was transferred to the assay plate by a Pintool station (Kalypsys, San Diego, CA). The assay plates were incubated at 37 C and 5% CO2 for 5 hr. One uL of LiveBLAzer B/G FRET substrate (Life Technologies) was added using a FRD (Flying Reagent Dispenser, Aurora Discovery, San Diego, CA) and the plates were incubated at room temperature for 2 hr. Fluorescence intensity (405 nm excitation, 460 nm and 530 nm emissions) was measured using an Envision plate reader (PerkinElmer, Shelton, CT). For cytotoxicity, 4 ul/well of CellTiter-Glo reagent was added into the assay plates using an FRD. After 30 min incubation at room temperature, the luminescence intensity was measured using a ViewLux plate reader (PerkinElmer).
For the compound `CNC(=O)Oc1cccc2c1OC(C)(C)O2`, the Potency result was “inactive”.

Turning to `c1cc(OCC2CO2)ccc1Cc1ccc(OCC2CO2)cc1` (stereo not given), the Potency entry was “inactive”.

With `COP(=S)(OC)Oc1cc(Cl)c(Cl)cc1Cl`, the Potency entry is “inactive”.

As for `CCN(CC)C(=O)SCc1ccc(Cl)cc1`, the Potency entry was “inactive”.

Consider `CCN(N=O)C(N)=O`, for which the Potency entry is “inactive”.

Regarding `CCCCCc1cc(O)cc(O)c1`, the Potency entry was “inactive”.

`CCCCCCCCCCCOC(=O)c1ccccc1C(=O)OCCCCCCCCCCC`: the Potency entry was “inactive”.

For the compound `CCOC(=O)C(C)OC(=O)c1cc(Oc2ccc(C(F)(F)F)cc2Cl)ccc1[N+](=O)[O-]` (stereo not given), the Potency entry was “inactive”.

Take `NNC(N)=S`: the “activity change, negative = cytotoxicity” value was 5.9%.

Take `Brc1ccc(Oc2cc(Br)c(Br)cc2Br)c(Br)c1`: the Potency result was “inactive”.

As to `CCN(CC)N=O`, the Potency result is “inactive”.

As to `N[C@@H](Cc1ccc(N(CCCl)CCCl)cc1)C(=O)O`, the Potency result was “inactive”.

Turning to `C=CC(=O)OCCO`, the Potency entry is “inactive”.

Regarding `Cc1ccc(OP(=O)(Oc2ccc(C)cc2)Oc2ccc(C)cc2)cc1`, the “activity change, negative = cytotoxicity” value is -17.5%.

As for `COP(=S)(OC)Oc1ccc([N+](=O)[O-])cc1`, the Potency result was “inactive”.

Consider `CC(C)N(C(=O)SCC(Cl)=C(Cl)Cl)C(C)C`, for which the Potency entry is “inactive”.

Take `CC(C)Oc1cc(-n2nc(C(C)(C)C)oc2=O)c(Cl)cc1Cl`: the Potency result was “inactive”.

For the compound `Clc1nc(Cl)nc(Cl)n1`, the Potency result was “inactive”.

With `O=[N+]([O-])c1ccc(O)c([N+](=O)[O-])c1`, the Potency entry is “inactive”.

On to `C=C(C)C(=O)OCC1CO1` (stereo not given), for which the Potency entry was “inactive”.

On to `c1nc[nH]n1`, for which the “activity change, negative = cytotoxicity” value was -13.6%.

Regarding `CN(C)c1ccc(C(=O)c2ccc(N(C)C)cc2)cc1`, the Potency result was “inactive”.

Take `Cc1cc(C)cc(C)c1`: the Potency entry was “inactive”.

Turning to `N#CCCCl`, the Potency result is “inactive”.

Consider `Nc1ccc(-c2ccc(N)c(N)c2)cc1N`, for which the Potency entry is “inactive”.

Regarding `CCC(CC)Nc1c([N+](=O)[O-])cc(C)c(C)c1[N+](=O)[O-]`, the “activity change, negative = cytotoxicity” value is -27.3%.

On to `CC(C)=CC1C(C(=O)OCc2coc(Cc3ccccc3)c2)C1(C)C` (stereo not given), for which the Potency entry was “inactive”.

Consider `CCCCN(CC)c1c([N+](=O)[O-])cc(C(F)(F)F)cc1[N+](=O)[O-]`, for which the Potency result was “inactive”.

For the compound `C#CCOS(=O)OC1CCCCC1Oc1ccc(C(C)(C)C)cc1` (stereo not given), the Potency result was “inactive”.

In the case of `NC(=S)Nc1ccccc1`, the Potency result was “inactive”.

As to `Cc1ccc(N)c(N)c1`, the Potency entry was “inactive”.

`CCC(=O)O[C@H]1CC[C@H]2[C@@H]3CCC4=CC(=O)CC[C@]4(C)[C@H]3CC[C@]12C`: the Potency was 54.9 µM (active) and 21.3 µM (active).

Regarding `C=CCc1ccc2c(c1)OCO2`, the Potency entry was “inactive”.

As for `C=CCN(CC=C)C(=O)C(Cl)Cl`, the Potency result is “inactive”.

`CCOc1cc(Oc2ccc(C(F)(F)F)cc2Cl)ccc1[N+](=O)[O-]`: the Potency result is “inactive”.

For the compound `CCOCN(C(=O)CCl)c1c(C)cccc1CC`, the Potency result is “inactive”.

In the case of `Nc1ccc(Cl)cc1N`, the “activity change, negative = cytotoxicity” value is 8.06% [at 78.8 µM].

As to `Oc1cc(Cl)ccc1Oc1ccc(Cl)cc1Cl`, the Potency is 20 µM (active).

Take `Nn1cnnc1`: the Potency entry was “inactive”.

On to `CCCCCCCCC(=O)NCc1ccc(O)c(OC)c1`, for which the Potency result was “inactive”.
